Laboratory results as given in PubChem BioAssay.
Activity calls are given as the source filed them. Cut-off read from the data, not from the text of the source, unless noted: active = inhibition above about 80%; inactive = the rest.

Test: LFS_MB_2R medulloblastoma cell growth inhibition, synergistic combos for chromothripsis tumors, cisplatin combos (AID 1671457);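 note: cells exposed to compound for four days before readout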
Details: LFS_MB_2R medulloblastoma cells, at 0.5 µM, stronger effect = higher value

| SMILES | inhibition |
| --- | --- |
| O=c1[nH]cnc2c1ncn2C1CCC(CO)O1 (configuration not stated) | -19.9% (inactive) |
| Cc1cn(C2C=CC(CO)O2)c(=O)[nH]c1=O (configuration not stated) | -12.5% (inactive) |
| Nc1ccn(C2CCC(CO)O2)c(=O)n1 (configuration not stated) | -6.12% (inactive) |

Same assay, conditions: LFS_MB_2R medulloblastoma cells, measured here: combination with cisplatin, at 0.5 µM, stronger effect = higher value

| SMILES | inhibition [%] |
| --- | --- |
| O=c1[nH]cnc2c1ncn2C1CCC(CO)O1 (configuration not stated) | -27.6 |
| Cc1cn(C2C=CC(CO)O2)c(=O)[nH]c1=O (configuration not stated) | -17.8 |
| Nc1ccn(C2CCC(CO)O2)c(=O)n1 (configuration not stated) | 0.862 |

Same assay, conditions: LFS_MB_2R medulloblastoma cells, measured here: combination with cisplatin, at 5 µM, stronger effect = higher value

| SMILES | inhibition [%] |
| --- | --- |
| O=c1[nH]cnc2c1ncn2C1CCC(CO)O1 (configuration not stated) | -58 |
| Cc1cn(C2C=CC(CO)O2)c(=O)[nH]c1=O (configuration not stated) | -34.1 |
| Nc1ccn(C2CCC(CO)O2)c(=O)n1 (configuration not stated) | 2.6 |

Test: MDA-MB-436 breast carcinoma cell growth inhibition, synergistic combos for chromothripsis tumors, BGB or cisplatin combos (AID 1671458; call rule not given here;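 note: cells exposed for 96 hours; 0% = vehicle DMSO and 100% = killing by high DMSO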)
Details: MDA-MB-436 breast carcinoma growth inhibition, drug combinations; at 0.5 µM; stronger effect = higher value

| SMILES | inhibition |
| --- | --- |
| O=c1[nH]cnc2c1ncn2C1CCC(CO)O1 (configuration not stated) | -28.3% (inactive) |
| Cc1cn(C2C=CC(CO)O2)c(=O)[nH]c1=O (configuration not stated) | -24% (inactive) |
| Nc1ccn(C2CCC(CO)O2)c(=O)n1 (configuration not stated) | -21.2% (inactive) |

Same assay, conditions: MDA-MB-436 breast carcinoma growth inhibition, drug combinations; measured here: BGB combination; at 0.5 µM; stronger effect = higher value

| SMILES | inhibition [%] |
| --- | --- |
| O=c1[nH]cnc2c1ncn2C1CCC(CO)O1 (configuration not stated) | -25.6 |
| Cc1cn(C2C=CC(CO)O2)c(=O)[nH]c1=O (configuration not stated) | -19.7 |
| Nc1ccn(C2CCC(CO)O2)c(=O)n1 (configuration not stated) | -29.5 |

Same assay, conditions: MDA-MB-436 breast carcinoma growth inhibition, drug combinations; measured here: BGB combination; at 5 µM; stronger effect = higher value

| SMILES | inhibition [%] |
| --- | --- |
| O=c1[nH]cnc2c1ncn2C1CCC(CO)O1 (configuration not stated) | -24.3 |
| Cc1cn(C2C=CC(CO)O2)c(=O)[nH]c1=O (configuration not stated) | -23.5 |
| Nc1ccn(C2CCC(CO)O2)c(=O)n1 (configuration not stated) | -21.7 |

Same assay, conditions: MDA-MB-436 breast carcinoma growth inhibition, drug combinations; measured here: cisplatin combination; at 0.5 µM; stronger effect = higher value

| SMILES | inhibition [%] |
| --- | --- |
| O=c1[nH]cnc2c1ncn2C1CCC(CO)O1 (configuration not stated) | -38.2 |
| Cc1cn(C2C=CC(CO)O2)c(=O)[nH]c1=O (configuration not stated) | -37.6 |
| Nc1ccn(C2CCC(CO)O2)c(=O)n1 (configuration not stated) | -25.6 |

Same assay, conditions: MDA-MB-436 breast carcinoma growth inhibition, drug combinations; measured here: cisplatin combination; at 5 µM; stronger effect = higher value

| SMILES | inhibition [%] |
| --- | --- |
| O=c1[nH]cnc2c1ncn2C1CCC(CO)O1 (configuration not stated) | -39 |
| Cc1cn(C2C=CC(CO)O2)c(=O)[nH]c1=O (configuration not stated) | -21 |
| Nc1ccn(C2CCC(CO)O2)c(=O)n1 (configuration not stated) | -2.99 |

Test: UWB1.289_BRCA1 ovarian cancer growth, cell-based, BGB or cisplatin combinations (AID 1671459)
Details: UWB1.289 BRCA1 ovarian carcinoma, drug combinations, BGB combination, concentration series, at 5 µM, stronger effect = higher value

| SMILES | inhibition [%] |
| --- | --- |
| O=c1[nH]cnc2c1ncn2C1CCC(CO)O1 (configuration not stated) | -6.99 |
| Cc1cn(C2C=CC(CO)O2)c(=O)[nH]c1=O (configuration not stated) | -25.5 |
| Nc1ccn(C2CCC(CO)O2)c(=O)n1 (configuration not stated) | -17.4 |

Same assay, conditions: UWB1.289 BRCA1 ovarian carcinoma, drug combinations, at 0.5 µM, stronger effect = higher value

| SMILES | inhibition |
| --- | --- |
| O=c1[nH]cnc2c1ncn2C1CCC(CO)O1 (configuration not stated) | -4.59% (inactive) |
| Cc1cn(C2C=CC(CO)O2)c(=O)[nH]c1=O (configuration not stated) | -15.9% (inactive) |
| Nc1ccn(C2CCC(CO)O2)c(=O)n1 (configuration not stated) | -16.8% (inactive) |

Same assay, conditions: UWB1.289 BRCA1 ovarian carcinoma, drug combinations, cisplatin combination, concentration series, at 5 µM, stronger effect = higher value

| SMILES | inhibition [%] |
| --- | --- |
| O=c1[nH]cnc2c1ncn2C1CCC(CO)O1 (configuration not stated) | 5.72 |
| Cc1cn(C2C=CC(CO)O2)c(=O)[nH]c1=O (configuration not stated) | -8.88 |
| Nc1ccn(C2CCC(CO)O2)c(=O)n1 (configuration not stated) | -7.33 |

Test: human astrocyte viability loss, single and combined drugs, cytotoxicity control for chromothriptic childhood tumor combination screen, cell-based, BGB or cisplatin IC20 combos (AID 1671460);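 note: cells exposed to compounds for 96 hours before viability readout; 0% = vehicle and 100% = killing control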
Details: Human astrocytes, drug combinations, at 0.5 µM, stronger effect = higher value

| SMILES | inhibition |
| --- | --- |
| O=c1[nH]cnc2c1ncn2C1CCC(CO)O1 (configuration not stated) | 4.8% (inactive) |
| Cc1cn(C2C=CC(CO)O2)c(=O)[nH]c1=O (configuration not stated) | -7.19% (inactive) |
| Nc1ccn(C2CCC(CO)O2)c(=O)n1 (configuration not stated) | -3.66% (inactive) |

Same assay, conditions: Human astrocytes, drug combinations, measured here: combo with BGB IC20, at 0.5 µM, stronger effect = higher value

| SMILES | inhibition [%] |
| --- | --- |
| O=c1[nH]cnc2c1ncn2C1CCC(CO)O1 (configuration not stated) | -5.94 |
| Cc1cn(C2C=CC(CO)O2)c(=O)[nH]c1=O (configuration not stated) | -8.45 |
| Nc1ccn(C2CCC(CO)O2)c(=O)n1 (configuration not stated) | 2.88 |

Same assay, conditions: Human astrocytes, drug combinations, measured here: combo with cisplatin IC20, at 0.5 µM, stronger effect = higher value

| SMILES | inhibition [%] |
| --- | --- |
| O=c1[nH]cnc2c1ncn2C1CCC(CO)O1 (configuration not stated) | 2.75 |
| Cc1cn(C2C=CC(CO)O2)c(=O)[nH]c1=O (configuration not stated) | -23.8 |
| Nc1ccn(C2CCC(CO)O2)c(=O)n1 (configuration not stated) | -17 |

Test: growth inhibition of BT084 medulloblastoma cells, cell-based, ICGC_MB145, cisplatin and BGB IC40 combos (AID 1671461);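 note: cells exposed to drugs for 96 hours; 0% = vehicle DMSO and 100% = high DMSO full killing control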
Details: drug combinations, at 0.5 µM, stronger effect = higher value

| SMILES | inhibition |
| --- | --- |
| O=c1[nH]cnc2c1ncn2C1CCC(CO)O1 (configuration not stated) | -19.3% (inactive) |
| Cc1cn(C2C=CC(CO)O2)c(=O)[nH]c1=O (configuration not stated) | -17.7% (inactive) |
| Nc1ccn(C2CCC(CO)O2)c(=O)n1 (configuration not stated) | -0.679% (inactive) |

Same assay, conditions: drug combinations, cisplatin combination, at 0.5 µM, stronger effect = higher value

| SMILES | inhibition [%] |
| --- | --- |
| O=c1[nH]cnc2c1ncn2C1CCC(CO)O1 (configuration not stated) | 2.66 |
| Cc1cn(C2C=CC(CO)O2)c(=O)[nH]c1=O (configuration not stated) | -7.07 |
| Nc1ccn(C2CCC(CO)O2)c(=O)n1 (configuration not stated) | -0.865 |

Same assay, conditions: drug combinations, cisplatin combination, at 5 µM, stronger effect = higher value

| SMILES | inhibition [%] |
| --- | --- |
| O=c1[nH]cnc2c1ncn2C1CCC(CO)O1 (configuration not stated) | 7.38 |
| Cc1cn(C2C=CC(CO)O2)c(=O)[nH]c1=O (configuration not stated) | -5.39 |
| Nc1ccn(C2CCC(CO)O2)c(=O)n1 (configuration not stated) | -52 |

Same assay, conditions: drug combinations, measured here: BGB IC40 combination 0.05 uM, at 0.05 µM, stronger effect = higher value

| SMILES | inhibition [%] |
| --- | --- |
| O=c1[nH]cnc2c1ncn2C1CCC(CO)O1 (configuration not stated) | 1 |
| Cc1cn(C2C=CC(CO)O2)c(=O)[nH]c1=O (configuration not stated) | -19.6 |
| Nc1ccn(C2CCC(CO)O2)c(=O)n1 (configuration not stated) | 24 |

Same assay, conditions: drug combinations, single agent, at 5 µM, stronger effect = higher value

| SMILES | inhibition [%] |
| --- | --- |
| O=c1[nH]cnc2c1ncn2C1CCC(CO)O1 (configuration not stated) | -10.4 |
| Cc1cn(C2C=CC(CO)O2)c(=O)[nH]c1=O (configuration not stated) | -14 |
| Nc1ccn(C2CCC(CO)O2)c(=O)n1 (configuration not stated) | -28.3 |

Test: growth inhibition of RCMB18 medulloblastoma cells, cell-based, cisplatin and BGB IC40 combos (AID 1671462);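 note: cells exposed to compound for four days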
Details: at 0.5 µM, stronger effect = higher value

| SMILES | inhibition |
| --- | --- |
| O=c1[nH]cnc2c1ncn2C1CCC(CO)O1 (configuration not stated) | -28.1% (inactive) |
| Cc1cn(C2C=CC(CO)O2)c(=O)[nH]c1=O (configuration not stated) | -28.5% (inactive) |
| Nc1ccn(C2CCC(CO)O2)c(=O)n1 (configuration not stated) | -1.7% (inactive) |

Same assay, conditions: cisplatin combo, at 5 µM, stronger effect = higher value

| SMILES | inhibition [%] |
| --- | --- |
| O=c1[nH]cnc2c1ncn2C1CCC(CO)O1 (configuration not stated) | -8.55 |
| Cc1cn(C2C=CC(CO)O2)c(=O)[nH]c1=O (configuration not stated) | -44.1 |
| Nc1ccn(C2CCC(CO)O2)c(=O)n1 (configuration not stated) | 11.7 |

Same assay, conditions: measured here: BGB IC40 combination, at 0.05 µM, stronger effect = higher value

| SMILES | inhibition [%] |
| --- | --- |
| O=c1[nH]cnc2c1ncn2C1CCC(CO)O1 (configuration not stated) | 12.3 |
| Cc1cn(C2C=CC(CO)O2)c(=O)[nH]c1=O (configuration not stated) | -19.7 |
| Nc1ccn(C2CCC(CO)O2)c(=O)n1 (configuration not stated) | -6.98 |

Same assay, conditions: measured here: combination with cisplatin, at 0.5 µM, stronger effect = higher value

| SMILES | inhibition [%] |
| --- | --- |
| O=c1[nH]cnc2c1ncn2C1CCC(CO)O1 (configuration not stated) | -23.6 |
| Cc1cn(C2C=CC(CO)O2)c(=O)[nH]c1=O (configuration not stated) | -44.8 |
| Nc1ccn(C2CCC(CO)O2)c(=O)n1 (configuration not stated) | -10.2 |

Same assay, conditions: single agent, at 5 µM, stronger effect = higher value

| SMILES | inhibition [%] |
| --- | --- |
| O=c1[nH]cnc2c1ncn2C1CCC(CO)O1 (configuration not stated) | -21 |
| Cc1cn(C2C=CC(CO)O2)c(=O)[nH]c1=O (configuration not stated) | -28.1 |
| Nc1ccn(C2CCC(CO)O2)c(=O)n1 (configuration not stated) | -30.2 |
